The record followed here is PubChem BioAssay AID1878 (Sanford-Burnham Center for Chemical Genomics, 2009).

About 200 (20%) of roughly 1,000 compounds were called active. These entries were drawn from the full list. Measured potencies and affinities stand elsewhere. A number with no mark means an inactive call. No stated cut-off is given here; in the data, active means inhibition above about 55%; inactive means the rest.

Sequence of Dual specificity protein phosphatase 3 (Homo sapiens) (P51452 whole entry, looked up): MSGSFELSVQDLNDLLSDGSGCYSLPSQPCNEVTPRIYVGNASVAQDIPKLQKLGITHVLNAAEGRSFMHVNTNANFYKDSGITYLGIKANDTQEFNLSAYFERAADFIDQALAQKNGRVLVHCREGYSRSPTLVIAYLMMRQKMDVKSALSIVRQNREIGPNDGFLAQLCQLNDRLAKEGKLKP

This test addresses Dual specificity protein phosphatase 3 (Homo sapiens) (UniProt P51452). Description: VHR1 phosphatase inhibitors, biochemical (AID 1878). Particulars: recombinant VHR phosphatase, fluorogenic substrate; at 13.3 µM; hits give high values.
The term inhibition denotes the relative decrease from the control value, in per cent. On to `Cc1ccc(F)c(CNC(=O)C2CCC(=O)N(Cc3ccccn3)C2)c1F` (configuration not stated), for which the inhibition is 1.1%. As for `CCOC(=O)c1sc(=NC(=O)c2c(F)cccc2F)n(C)c1C`, the inhibition was 26.7%. To `Cc1cc(Cl)c2oc(C(=O)NC(C)c3ccncn3)c(C)c2c1` (configuration not stated) belongs -5.8%; to `CC(=O)NCCC(=O)N(C)CC1CCN(CCc2cccc(C(F)(F)F)c2)CC1`, -21.4%; to `N#Cc1c(N2CCCC2)nc(N)c2c(N)nc(N3CCCC3)cc12`, 78.3% (active). To `FC(F)(F)c1cccc(NC(=S)N2CCCC2)c1` belongs 12%. For the compound `Nc1cc(=O)[nH]c(SCC(=O)Nc2ccc(Oc3ccccc3)cc2)n1`, the inhibition is -5%. Then `CCOc1ccccc1NC(=O)c1nnn(CC(=O)Nc2ccc3c(c2)OCO3)c1N`, with -0.3%; and `Cc1cc(C(=O)N/N=C/c2cc([N+](=O)[O-])cc(C)c2O)n[nH]1`, with 76.1% (active). Take `O=C(CC12CC3CC(CC(C3)C1)C2)NCc1ccc(F)cc1`: the inhibition was -9.3%. On to `Cc1cccc(C(=O)NCCCn2ccnc2)c1C`, for which the inhibition is -6.9%. To `CCOc1ccccc1C(=O)NC1CC2CCCC(C1)N2Cc1ccc(C)cc1` (configuration not stated) belongs 9.8%; to `COc1cc2c(cc1OC)-c1cc(Nc3cccc(F)c3)nc(=O)n1CC2`, 14.3%. Then `CC(=O)NC(Cc1ccc(F)cc1)C(=O)NC1CCN(S(=O)(=O)c2ccccc2)CC1` (configuration not stated), with 41%. For the compound `CSc1nsc2nc(=O)c(/C=C3\C(C)=Nc4ccccc43)c(N)n12`, the inhibition is 7.5%. Then `O=C(O)C(CCCCNS(=O)(=O)c1ccc(F)cc1)NS(=O)(=O)c1ccc(F)cc1` (configuration not stated), with -6.2%; and `CN1C=CC=C/C1=C1/SC(=S)N(Cc2ccccc2)C1=O`, with -8%. Then `O=C(O)CCN1C(=O)/C(=C2\C(=O)N(Cc3ccc(F)cc3)c3ccccc32)SC1=S`, with 92.9% (active); and `Cc1cc(N2CCN(c3ncccn3)CC2)nc2c(C)cccc12`, with 3.7%; and `O=C(O)C(Cc1ccccc1)N1C(=O)/C(=C/C=C/c2ccco2)SC1=S` (configuration not stated), with 71.7% (active). To `CC(C)=C(NC(=O)c1ccccc1)C(=O)NCCc1nc2ccccc2[nH]1` belongs 26.9%; to `CN(C)C(CNC1CC(C)(C)NC(C)(C)C1)c1cccc(F)c1` (configuration not stated), 12.5%; to `CCC1C(=O)C(C)(C)C(=O)OC1c1ccc([N+](=O)[O-])cc1` (configuration not stated), -5.8%.

For the compound `O=C(CN1CCCCCC1)N/N=C/c1ccc2ccccc2c1`, the inhibition is -6.1%.

Turning to `CCN1CCN(C(=O)c2cc3ccc(OC)cc3[nH]2)CC1`, the inhibition is 10.9%.

As for `Cc1cc(C)c(S(=O)(=O)/N=C2/C=C(Sc3ncn[nH]3)C(=O)c3ccccc32)cc1C`, the inhibition is 15.8%.

As for `O=C(CSc1nc(-c2ccc(F)cc2)nc2c1Cc1ccccc1O2)Nc1cccc(C(=O)O)c1`, the inhibition was 96.6% (active).

For `C=CCc1cc(Cl)ccc1OCCOCCNC(C)(C)C`, the inhibition is -15%. With `Cc1ccc(NC(=S)c2ccc3ccccc3n2)c(C)c1`, the inhibition is 5.5%. In the case of `CCOC(=O)c1ccc(NC(=O)CSc2nnc(CNC(=O)c3ccco3)o2)cc1`, the inhibition is 28.4%.

Consider `CCC(=O)N1CCc2cc(S(=O)(=O)NCCc3ccc(S(N)(=O)=O)cc3)ccc21`, for which the inhibition was 0.3%. Then `CCOc1cc(C2Nc3ccccc3NC3=C2C(=O)CC(C)(C)C3)ccc1OC(C)=O` (configuration not stated), with -4.7%; and `COc1ccc(C(=O)/C=C2/C(=O)Nc3ccccc32)cc1OC`, with 13.2%; and `CCn1c(C)c(C)c2cc(C(=O)NCCCN3CCCCC3C)ccc21` (configuration not stated), with -4.1%. To `CC1=C(C(=O)OC(C)C)C(c2ccc3c(c2)OCO3)NC(=O)N1` (configuration not stated) belongs -7.6%. Then `CC(C)Cn1c(=O)c2ccccc2n2c(CCC(=O)NC3CCN(Cc4ccccc4)CC3)nnc12`, with 17.9%; and `O=c1c2cnn(-c3ccc(F)cc3)c2ncn1Cc1cccnc1`, with -6.2%. Turning to `CN1C(C)(C)CC(NC(=O)c2ccco2)CC1(C)C`, the inhibition was -4.7%. Then `Cc1ccccc1-n1c(SCC(=O)Nc2ccccc2Cl)nc2n[nH]c(C)c2c1=N`, with -7.4%. Then `CCOC(=O)C1=C(N)n2c(s/c(=C\c3ccncc3)c2=O)=C(C(=O)OCC)C1c1ccncc1` (configuration not stated), with 39.4%; and `Nc1ccc2c(c1Cl)C(=O)c1ccc(N)c(Cl)c1C2=O`, with 99.8% (active); and `O=C(COc1ccccc1)Nc1ccncc1Cl`, with 8.7%. Then `CCOCCn1cnc2sc(C(=O)NCCCN3CCOCC3)c(C)c2c1=O`, with 9.7%.

For `CCCCn1c(N)c(N(CCOC)C(=O)c2cc(S(=O)(=O)N3CCCCC3)ccc2Cl)c(=O)[nH]c1=O`, the inhibition was -7.9%. Consider `COc1ccc(N(C(=O)c2snc(C(N)=O)c2N)C(C(=O)NC2CCCC2)c2ccc(F)cc2)c(OC)c1` (configuration not stated), for which the inhibition is -0.8%. Then `COc1ccc(-n2nc(C(=O)Nc3ccc(OC)c(OC)c3)c3c4ccccc4n(C)c3c2=O)cc1`, with 94.9% (active); and `CCCC(CCC)C(=O)NC1CCN(Cc2ccccc2)CC1`, with -4.1%; and `CCCCCC#CCC#CCC#CCC#CCCCC(=O)O`, with 94.6% (active). To `O=C(N[C@@H](Cc1ccccc1)C(=O)N1CCC2(CC1)NCCc1[nH]cnc12)c1cccc(F)c1` belongs 19.9%; to `O=C(Cn1ncc2c([nH]c3ccccc32)c1=O)N1CCOCC1`, 16.5%; to `CN(C(=O)c1ccc(COc2ccccc2Cl)o1)c1ccccc1`, 15%.

`Cc1ccc(-c2[nH]ncc2C(=O)c2ccccc2C)c(O)c1`: the inhibition is -9%. Then `COc1ccc(Cc2nnc(NC(=O)c3ccco3)s2)cc1`, with -10%; and `c1ccc(-c2nnsc2-c2ccccc2)cc1`, with -7.8%; and `COc1nc(C)cc(C)c1S(=O)(=O)c1ccccc1`, with 6.1%. To `CCOc1cc(/C=C(\C#N)C(=O)Nc2ccccc2C(=O)O)ccc1OC(=O)c1ccc(C)cc1` belongs 87.8% (active); to `COc1cc(/C=N/n2c(C)nc3ccccc3c2=O)ccc1O`, 16.3%; to `C=CCN(C(=O)CNC(=O)c1cccs1)C(C(=O)NC(C)(C)C)c1ccccc1` (configuration not stated), -6%. To `Cc1ccc(-n2ncc3c2CCCC3NC(=O)CCc2cnccn2)cc1C` (configuration not stated) belongs -2.7%; to `CN(CCO)CCOCCOc1cccc2ccccc12`, -15.7%; to `Cc1ccc(C(=O)O)cc1-c1ccc(/C=C2\SC(=O)N(CC(=O)Nc3ccccc3)C2=O)o1`, 45.6%. Turning to `CCN(Cc1ccc(NC(C)=O)cc1)CC1CCCN(CCc2cccc(F)c2)C1` (configuration not stated), the inhibition is 6.3%. Then `CC1CC(C)CN(CCCNC(=O)CCC(=O)N2CC(C)Oc3ccccc32)C1` (configuration not stated), with -2.6%. To `CC(Oc1ccc2ccc(=O)oc2c1)C(=O)NC1CC(C)(C)NC(C)(C)C1` (configuration not stated) belongs -2.5%; to `Oc1ccccc1/C=N/Nc1cc(N2CCCC2)nc(N2CCCC2)n1`, -15.5%; to `CC1=C(C(=O)OCC2CCCCC2)C(c2ccc(F)cc2)NC(=O)N1` (configuration not stated), -8.4%. As to `O=C(Nc1ccccc1-c1nnn(CC(=O)N2CCOCC2)n1)c1ccc(F)cc1`, the inhibition is -1.6%.

Consider `COc1ccc(CN2CCNC(=O)C2CC(=O)NCC2CCOCC2)c(C)c1C` (configuration not stated), for which the inhibition was 15.1%. Then `COc1cc(CNc2ccc(N3CCOCC3)cc2)ccc1OCC(=O)NC(C)(C)C`, with 2.1%. For `CCCCN(CCCNC(=O)c1ccc(CS(=O)(=O)c2c(Cl)cccc2Cl)o1)Cc1ccccc1`, the inhibition was -4.4%. To `CCOC(=O)C1(CCOc2ccccc2)CCN(CC(O)CO)CC1` (configuration not stated) belongs -7.8%; to `CCn1cc(C(=O)N2CCCC(N3CCN(c4cccc(C(F)(F)F)c4)CC3)C2)cn1` (configuration not stated), -9%; to `Brc1ccc(C2=Nc3ccccc3C(c3ccncc3)=NN2)cc1`, 82.1% (active). To `Cc1cc(NC(=O)C2CCCCC2)ncc1NC(=O)c1ccccn1` belongs 9%. Regarding `O=c1cc(-c2ccc([N+](=O)[O-])cc2)nc2cc(-c3ccc(Cl)cc3)[nH]n12`, the inhibition is 97.6% (active).

As for `CCC(=O)Nc1c(-c2ccc(Cl)cc2)c(=O)c2ccccc2n1C`, the inhibition is -1.5%. On to `COc1ccc(/C=C2\N=C(C)OC2=O)cc1OC`, for which the inhibition is -5.7%. For `CCN1CCN(CCCNC(=O)CNC(=O)c2nn(-c3ccc(OC)cc3OC)c(=O)c3ccccc23)CC1`, the inhibition was 38.3%. As for `CC(=O)Nc1c(-c2ccccc2)c2cc(Br)ccc2[nH]c1=O`, the inhibition is -0.4%. Then `CCOC(=O)c1ccc(S(=O)(=O)Nc2ccc(N3CCOCC3)cc2)cc1`, with -9%; and `COc1ccccc1Nc1nn2c(=O)c3ccc(C(=O)NCc4cccnc4)cc3nc2s1`, with 97.1% (active). Then `COc1ccc2c(c1)cc1c(=O)n(CC(=O)NC(C)CCc3ccccc3)nc(C)n12` (configuration not stated), with -4%.

Consider `COc1ccnc2c1c(=O)n(Cc1ccc(Cl)cc1)c(=O)n2C`, for which the inhibition is 0.3%. As to `CC1CCCCN1CCCNC(=O)Cn1c(=O)c2cccn2c2ccccc21` (configuration not stated), the inhibition was -1.3%. Then `COC(=O)CCCC(=O)N1CCC(n2nccc2NC(=O)CCOc2ccccc2)CC1`, with 7.4%; and `O=C(O)CCSC1CC(=O)N(c2ccccc2)C1=O` (configuration not stated), with 16.8%. For `CCOC(=O)c1c(C)n(CCOc2ccccc2)c2ccc(O)cc12`, the inhibition is 14.4%. To `O=C(CNCCc1ccccc1)Nc1ccc(C(=O)N2CCCCC2)cc1` belongs 3.1%; to `Cc1ccc(CSc2nnc(-c3ccco3)n2N)cc1`, 3.5%. Then `O=C(CSc1n[nH]c(-c2ccccc2O)n1)NC1CCCCC1`, with 2.6%. To `NS(=O)(=O)c1ccc(NC(=O)c2cccc(N3C(=O)c4ccccc4C3=O)c2)cc1` belongs 93.1% (active); to `O=C(Nc1cc(-c2nc3ncccc3o2)ccc1Cl)c1cccs1`, -1.1%.
